# Assay outcomes: PubChem, Broad Institute
# NSD2 HMT inh: NSD2 histone methyltransferase inhibitors, primary screen, biochemical, AlphaScreen, single concentration, set 2; AID 743445, 2014; inhibition, % at 12.5 µM; 310,000 tested, 0.54% active; NSD2 peptide methylation, 120 min; Histone-lysine N-methyltransferase NSD2 (Homo sapiens), O96028; in the data active = inhibition above about 50%
# ALR H2O2 inh: inhibitors of human ALR sulfhydryl oxidase, primary screen, biochemical, H2O2 detection, HRP-luminol luminescence, single point | inhibition, % (no concentration beside the values) | FAD-linked sulfhydryl oxidase ALR (Homo sapiens), P55789 | 290,000 tested, 3.8% active | purified ALR, DTT oxidation;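 active = mean replicate inhibition above about 79%, with every replicate also reaching it, limit read from the data; inconclusive = only one of the two criteria met; inactive = mean below limit and not every replicate reaching it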
# Target sequence (P55789 whole entry, looked up): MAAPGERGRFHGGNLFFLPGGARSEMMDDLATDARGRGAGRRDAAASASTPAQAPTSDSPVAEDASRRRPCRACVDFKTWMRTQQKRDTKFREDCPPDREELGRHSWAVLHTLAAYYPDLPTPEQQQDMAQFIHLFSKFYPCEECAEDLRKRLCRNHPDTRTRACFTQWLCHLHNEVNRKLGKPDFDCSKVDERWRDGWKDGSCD
# PglD DTNB: C. jejuni PglD acetyltransferase inhibitors, primary screen, biochemical, DTNB colorimetric, single point | purified PglD enzyme, DTNB colorimetric CoA detection | inhibition, % at 12.5 µM | 360,000 tested, 0.098% active; in the data active = inhibition above about 16%, passing the limit was not always enough; inconclusive = no clear call, values can overlap the other calls
# HIV Env fusion: inhibitors of HIV-1 Env-driven cell-cell fusion, primary screen, HeLa-JRFL effector, CEM21 target cells, luciferase | inhibition, % at 12.3 µM | 360,000 tested, 1.1% active;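 active = mean replicate inhibition score of at least 50 and every replicate individually at or above 50; inconclusive = only one of the two criteria met; inactive = mean below 50 and not all replicates reaching 50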;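 note: 0% = plate neutral controls and 100% = maraviroc near 300 nM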
# CFTR F508del cor: F508del CFTR correction, initial screen, CFBE line, single point; CFBE cells, YFP halide quenching; stimulated with forskolin plus potentiator P3; % fluorescence drop versus neutral controls; activity (quench increase), % at 7.58 µM; 350,000 tested, 0.36% active;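 active = mean added fluorescence quench of at least 8% versus neutral control, with both replicates also reaching 8%; inconclusive = only one of the mean or replicate conditions met; inactive = mean below 8% and not both replicates reaching 8%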;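 note: cells transiently co-express mutant CFTR-F508del with the halide-sensitive YFP; corrector assay measuring rescue of mutant channel to the surface after 24 h compound exposure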
# Casp6 inh: human caspase-6 inhibitors, primary screen, biochemical, VEID-R110 fluorescence, single point, set 2 | inhibition, % at 12.5 µM | 350,000 tested, 0.53% active | P55212 | purified caspase-6, Z-VEID-R110 cleavage fluorescence;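 active = mean inhibition across replicates at least about 35%, with every replicate also reaching that limit, limit read from the data; inconclusive = only one of the two criteria met; inactive = neither criterion met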;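 note: 0% = median of neutral control wells and 100% = no fluorescence left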
# Target sequence (P55212 24-179 limits assumed): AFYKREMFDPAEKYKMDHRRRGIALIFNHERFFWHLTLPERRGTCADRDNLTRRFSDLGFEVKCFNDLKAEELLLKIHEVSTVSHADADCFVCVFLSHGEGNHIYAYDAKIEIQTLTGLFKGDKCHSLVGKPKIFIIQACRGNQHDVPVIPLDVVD
# Target sequence (P55212 194-293 limits assumed): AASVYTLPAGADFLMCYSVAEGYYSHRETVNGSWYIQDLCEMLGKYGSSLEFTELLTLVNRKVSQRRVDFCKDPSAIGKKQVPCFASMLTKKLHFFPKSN
# AlphaScreen art: AlphaScreen signal interference with preloaded methylated product, dose response, artefact control for NSD2 inhibitor project, biochemical, cherry-picked samples; 1,500 tested, 9.4% active; shares compounds with NSD2 HMT inh; AC35, µM (titrated, usually from 10 µM), inactives show at the highest dose activity change, negative = signal loss; AlphaScreen artifact counterscreen, preloaded methylated H4 peptide; call rule not given here
# * hit, by the source's call; ? = inconclusive; / = no result given; [ ] = another dose, or the depositor's remark. A selection: hits, their analogues and other compounds. The true share with any hit is near 4.1%.
SMILES,NSD2 HMT inh,ALR H2O2 inh,PglD DTNB,HIV Env fusion,CFTR F508del cor,Casp6 inh,AlphaScreen art
CCCCCCCCCCCCN1[C@@H](CC(C)=O)c2cc(C(F)(F)F)ccc2S1(=O)=O,/,-4,-3,-18,2,/,/
O=C(CN1CCOCCOCCN(CC(=O)Nc2ccccc2)CCOCC1)Nc1ccccc1,166*,/,4,-29,/,/,0%
COc1ccc(/C=N/N=C(\N)c2nonc2N)cc1OC,1,-9,/,-41,0,-3,/
O=C(CSc1nc(-c2ccccc2)cc(C(F)(F)F)n1)NCc1cccs1,-2,-7,/,/,/,/,/
COC(=O)COc1ccsc1C(=O)OC,0,-9,2,/,-1,4,/
C[C@@H]1CN([C@@H](C)CO)C(=O)c2cc(C#CCN(C)C)cnc2O[C@@H]1CN(C)Cc1ccc(-c2ccccc2)cc1,/,/,3,1[16.7 µM],-4,0,/
O=C(NCCc1ccccc1)c1nc2c(nnn2Cc2ccccc2Cl)c(=O)[nH]1,1,63,1,23,/,/,/
O=c1cc(C=NNc2ccccc2)[nH]c(=O)[nH]1,52*,/,/,-186,-2,-1,-5%
Cc1cccc(-n2c3nc(=O)[nH]c(=O)c-3cc3cc([N+](=O)[O-])ccc32)c1,58*,-30,-3,-10,/,9,-6%
COCCN1CC(=O)N2C(c3cccc(C)c3)c3[nH]c4ccccc4c3C[C@H]2C1=O (stereo partly specified),52*,/,/,16,2,3,-7%
COc1cc(/C=N/n2c(C)nnc2C)cc(OC)c1OC,83*,-2,-3,/,/,/,-2%
CC(C)(C)c1[nH]nc2c1C(c1ccoc1)C(C#N)=C(N)O2 (stereo unspecified),76*,15,-3,/,/,/,-2%
C[C@@H]1CN([C@H](C)CO)C(=O)c2cc(NC(=O)Cc3ccccc3)ccc2O[C@@H](C)CCCCO[C@@H]1CN(C)S(=O)(=O)c1ccccc1,/,/,1,-24[16.7 µM],-1,-2,/
COc1cc(-c2noc(C)c2C#Cc2ccc(N)cc2)cc(OC)c1OC,/,-2,1,-335,2,5,/
O=C(O)CC1S/C(=N/N=C/c2ccc(-c3ccc(Cl)cc3[N+](=O)[O-])o2)NC1=O (stereo unspecified),60*,82*,/,-217,/,/,-8%
Cc1ccc(CSc2nc3c(c(=O)[nH]2)C(c2ccncc2)C2=C(CCCC2=O)N3)cc1 (stereo unspecified),127*,-4,-6,-1,/,/,-1%
COc1cccc(S(=O)(=O)N(C)C[C@H]2OCc3ccccc3-c3c(n(C)c4ccccc34)C(=O)N([C@@H](C)CO)C[C@H]2C)c1,/,/,1,-104[16.7 µM],7,0,/
CCC(=O)N1C[C@H](C)[C@@H](OC)CN(C)C(=O)c2cc(NC(=O)c3cc(C)on3)ccc2OC[C@@H]1C,/,/,/,/,0,/,/
CC(=O)N1CCc2cc(Br)cc(S(=O)(=O)NCCCN(C)Cc3ccccc3)c21,125*,1,-3,5,1,-18,0%
COc1ccc(CCNC(=O)COc2ncnc3ccccc23)cc1OC,-2,-1,-2,8,-2,3,/
C[C@H](CO)N1C[C@H](C)[C@H](CN(C)C(=O)Nc2cccc3ccccc23)Oc2ncc(-c3cc4ccccc4o3)cc2C1=O,/,/,-2,-7[16.7 µM],6,2,/
O=C(Nc1ccc(Cl)cc1)Nc1ccc2c(c1)N1CCN=C1S2,-1,0,-12,51,/,/,/
C[C@H](CO)N1C[C@H](C)[C@H](CN(C)S(=O)(=O)c2cccs2)OCCCC[C@H](C)Oc2ccc(NC(=O)C3CCCCC3)cc2C1=O,/,/,4,-315[16.7 µM],1,0,/
Cc1ccc(-n2nc(C(=O)NCc3ccc(C)o3)c3c4ccccc4n(C)c3c2=O)cc1,53*,-3,/,22,/,/,-5%
COCCOC(=O)C1=C(C)NC(C)=C(C(=O)OC(C)C)C1c1cccc([N+](=O)[O-])c1 (stereo unspecified),75*,-3,1,-5,-2,/,-3%
SMILES,NSD2 HMT inh,ALR H2O2 inh,PglD DTNB,HIV Env fusion,CFTR F508del cor,Casp6 inh,AlphaScreen art
O=C(C[C@@H]1C=C[C@H](NC(=O)Cc2cccnc2)[C@H](CO)O1)Nc1ccc(-c2ccccc2)cc1,/,/,/,/,0,3,/
NS(=O)(=O)c1ccc(S(=O)(=O)N2CCN(C3CCCC3)CC2)cc1,118*,/,/,-5,4,2,-1%
COc1ccccc1CNC(=O)c1cc2ccccc2o1,-2,-3,7,3,0,3,/
COCC#Cc1cnc2c(c1)C(=O)N([C@H](C)CO)C[C@H](C)[C@H](CN(C)C)O2,/,/,1,-107[16.7 µM],1,-2,/
CCCNC(=O)NC[C@@H]1CC[C@H]2[C@H](CN2C(=O)C2CCOCC2)O1,/,/,/,-35[16.7 µM],0,1,/
COCc1[nH][nH]c(=O)c1C=NCC(=O)OC,51*,-2,3,-9,3,-5,-6%
CC(/C=C1\SC(=S)N(NS(=O)(=O)c2ccccc2)C1=O)=C\c1ccccc1,55*,98*,-3,0,-2,22,-10%
CCOc1cc(/C=C(\CC(=O)O)c2nc3ccccc3s2)ccc1OC,-4,4,/,-13,-1,0,/
COc1ccc(Nc2cc(C)c3ccccc3n2)cc1,-2,/,/,-15,2,1,/
O=C(Cc1nnc(NC(=O)c2ccccc2)s1)N/N=C/c1ccc(O)cc1,1,/,-7,-6,3,4,/
CC(C)N(Cc1ccccc1)C(=O)C1CCCN(c2ncnc3c2nc2n3CCCCC2)C1 (stereo unspecified),54*,-1,-2,43,-3,-3,-3%
COc1ccc2noc3c2c1C(=O)c1ccccc1-3,108*,/,-1,0,37*,46*,-6%
CC(C)C#Cc1cnc2c(c1)C(=O)N([C@@H](C)CO)C[C@@H](C)[C@@H](CN(C)Cc1ccccc1F)O2,/,/,1,-7[16.7 µM],-2,3,/
Cc1ccc(OCc2nnc(SCC(=O)NC3CCCCC3)n2C)cc1,-2,-14,6,/,/,/,/
CN1CCN(C(=O)c2cc3c(c(-c4cccc(-c5cc6ccccc6o5)c4)n2)[C@H](CCO)N(S(=O)C(C)(C)C)C3)CC1 (stereo partly specified),/,/,-4,0,0,-1,/
O=C(NNS(=O)(=O)c1ccc(F)cc1F)c1csc(-c2cccnc2)n1,54*,20,3,8,-1,6,-7%
O=C(Nc1ccc(S(=O)(=O)Nc2ncccn2)cc1)C1CC(=O)N(c2ccc(Cl)cc2)C1 (stereo unspecified),76*,-6,3,-12,0,6,-5%
